Assay results: PubChem BioAssay AID1508621 (National Center for Advancing Translational Sciences (NCATS), 2021)
Results filed as inconclusive are left out. Where a call stands in place of a potency, no number is given. Activity calls are given as the source filed them. Calls follow the shape of the dose curve; as a rule, active = well fitted inhibition curve with a large enough effect; inconclusive = small, poorly fitted or top-dose-only effect; inactive = no such curve, though single readings can be large or run the other way.

experiment: Confirmatory qHTS for Identification of Small Molecule Inhibitors of Huntingtin Promoter Activity; details: HEK293 HTT promoter firefly luciferase reporter, 24 h; series mostly up to 57.5 µM; also: nearly all actives have a fitted effect of over 65% in size
Summary of the method: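 2,500 luciferase reporter HEK293 cells/well; 24 h culture; cpds up to 57.5 uM final, PTC124 50 uM ctrl; 24 h, 37C; Dual-Glo FLuc reagent, 10 min RT; lum. Norm.: vehicle 0%, zero RLU -100%.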
Potency is read from the fitted curve at half-maximal effect.

Compound | Potency
Cc1ccc(S(=O)(=O)n2nc(-c3ccccc3)nc2NCc2ccccc2Cl)cc1 | inactive
Cc1ccc(CN(C(=O)COc2cccc(Cl)c2)c2ccccn2)o1 | inactive
Cc1cc(C)c(NS(=O)(=O)c2ccc(-c3cnc(C4CC4)o3)cc2)c(C)c1 | 0.675 µM (active)
CCN(CC)S(=O)(=O)c1ccc(NC(=O)CCc2c(C)nc3cc(-c4ccc(Cl)cc4)nn3c2C)cc1 | 0.301 µM (active)
CN(C)c1ccc(C(=O)NCCCCCCC(=O)NO)cc1 | inactive
O=S(=O)(c1ccc(-c2csc(=Nc3ccc(OC(F)(F)Cl)cc3)n2CCCO)cc1)N1CCCC1 | 1.9 µM (active)
Cc1ccc(-n2ncc3c(N(C)Cc4ccccc4)ncnc32)cc1 | inactive
N#CCNC(=O)c1ccc(-c2ccnc(Nc3ccc(N4CCOCC4)cc3)n2)cc1 | inactive
Cc1cccc(NC(=O)c2c(NC(=O)C(F)(F)F)sc3c2CCCCC3)c1 | 2.39 µM (active)
CCN(CCCNC(=O)CSc1cc(=O)n(CC)c2ccccc12)c1ccccc1 | inactive
O=C(CSc1nccn1Cc1ccco1)Nc1cc(C(F)(F)F)ccc1Cl | inactive
Cc1ccc(-n2ncc3c(N(CCO)Cc4ccccc4)ncnc32)cc1 | inactive
CN[C@H]1[C@@H](O)[C@@H]2O[C@@H]3O[C@H](C)CC(=O)[C@]3(O)O[C@@H]2[C@@H](NC)[C@H]1O | inactive
COc1cc(OC)c(OC)cc1/C=C/c1nc2cc3ccccc3cc2c(=O)n1-c1ccc(F)c(Cl)c1 | inactive
FC(F)(F)c1cccc(Nc2nc3nonc3nc2Nc2ccc(Cl)cc2)c1 | 0.379 µM (active)
O=C(O)c1cc(-n2c(/C=C\c3ccc(F)cc3)nc3ccccc3c2=O)ccc1Cl | inactive
O=C(Cc1ccccc1)Nc1cccc(-c2cn3cccnc3n2)c1 | inactive
COc1ccc(N2CCN(C(=O)c3ccc4c(=O)n(CCc5ccc(OC)c(OC)c5)c(=O)[nH]c4c3)CC2)cc1 | 12 µM (active)
COc1cccc(N2CCN(C(=O)c3cccc(-n4c(C)nc5cccnc54)c3)CC2)c1 | 23.9 µM (active)

Compound | Potency
Cc1c(NS(C)(=O)=O)cccc1-c1nc2ccccc2s1 | inactive
Cc1ccc(NC(=O)c2ccc(C)c(S(=O)(=O)N3CCCCCC3)c2)cc1 | inactive
O=c1c(O)c(-c2ccc(O)cc2)oc2cc(O)cc(O)c12 | inactive
COc1ccccc1C1CC(=O)NC(C)=C1C(=O)OC1CCCCCC1 (configuration not stated) | inactive
CSc1ccc(/C=C/c2nc3ccccc3n2S(=O)(=O)c2ccc(F)c(C)c2)cc1 | inactive
C1=CCOCc2cc(ccc2OCCN2CCCC2)Nc2nccc(n2)-c2cccc(c2)OCC1 | 9.53 µM (active)
CC(C)c1nc2ccc(C(=O)NCCCN3CCN(c4cccc(Cl)c4)CC3)cc2o1 | inactive
O=C(Cn1cc(SCc2ccccc2F)c2ccccc21)N1CCCC1 | inactive
CC(C)OCc1cc(CN2CCN(c3cccc(C(F)(F)F)c3)CC2)c(O)c2ncccc12 | 9.53 µM (active)
Cc1ccc2nc(CSc3nnc(NC(=O)COc4ccccc4)s3)cc(=O)n2c1 | inactive
CCS(=O)(=O)c1oc(-c2ccc(F)cc2)nc1S(=O)(=O)c1ccc(Br)cc1 | inactive
C#Cc1cccc(Nc2ncnc3cc(OC)c(OCCCCCCC(=O)NO)cc23)c1 | inactive
CN1C(=O)c2ccccc2Sc2ccc(NC(=O)NCc3ccc(Cl)cc3)cc21 | 23.9 µM (active)
CCS(=O)(=O)c1ncc(Cl)c(C(=O)NCc2ccc(OC)cc2)n1 | 19 µM (active)
CCCS(=O)(=O)NCCc1sc2nc(-c3ccc(F)cc3)nn2c1C | inactive
CC(C)C[C@@H](C=O)NC(=O)[C@H](CC(C)C)NC(=O)[C@H](CC(C)C)NC(=O)OCc1ccccc1 | 2.13 µM (active)
COC[C@H](NC(=O)c1cnc(C)s1)C(=O)N[C@@H](COC)C(=O)N[C@@H](Cc1ccccc1)C(=O)[C@@]1(C)CO1 | 0.301 µM (active)
Cc1ccc(S(=O)(=O)Nc2cccc(-c3ccc(N4CCCCC4)nn3)c2)s1 | inactive
